CYP2C19 act: activators of human cytochrome P450 2C19; activation factor at 5 µM; recombinant CYP2C19, luciferin-H EGE luminescence; stronger effect = higher value; 0 = fully inhibited enzyme, 1 = untreated enzyme; P33261; 96,000 tested, under 10 active;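 active = activation factor of at least 2 at 5 µM in the primary screen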;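 also: 0 = wells with 2.5 mM tranylcypromine and 1 = vehicle-only wells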
CYP2C19 inh: blocks human cytochrome P450 2C19 | P33261 | CYP2C19 Supersomes, luciferin-H EGE luminescence, 30 min | inhibition, % at 5 µM | 96,000 compounds, 21% hits | AID 778;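 active = CYP2C19 inhibition above a set limit at 5 µM in the primary screen, cut at about 50% in these data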;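 also: plate controls were negative control wells for no effect and 2.5 mM tranylcypromine positive control for full effect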
CYP2C9 act: activators of human CYP2C9 | P11712 | AID 1024 | activation factor at 5 µM | 96,000 compounds, 1.4% hits | recombinant CYP2C9, luciferin-H conversion, luminescence; stronger effect = higher value; factor 1 = untreated enzyme, 0 = blocked;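 active = activation factor of 2 or more for CYP2C9 at a 5 µM dose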;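 also: 0 = sulfaphenazole-blocked wells and 1 = vehicle-only wells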
Target sequence (P11712 whole entry, looked up): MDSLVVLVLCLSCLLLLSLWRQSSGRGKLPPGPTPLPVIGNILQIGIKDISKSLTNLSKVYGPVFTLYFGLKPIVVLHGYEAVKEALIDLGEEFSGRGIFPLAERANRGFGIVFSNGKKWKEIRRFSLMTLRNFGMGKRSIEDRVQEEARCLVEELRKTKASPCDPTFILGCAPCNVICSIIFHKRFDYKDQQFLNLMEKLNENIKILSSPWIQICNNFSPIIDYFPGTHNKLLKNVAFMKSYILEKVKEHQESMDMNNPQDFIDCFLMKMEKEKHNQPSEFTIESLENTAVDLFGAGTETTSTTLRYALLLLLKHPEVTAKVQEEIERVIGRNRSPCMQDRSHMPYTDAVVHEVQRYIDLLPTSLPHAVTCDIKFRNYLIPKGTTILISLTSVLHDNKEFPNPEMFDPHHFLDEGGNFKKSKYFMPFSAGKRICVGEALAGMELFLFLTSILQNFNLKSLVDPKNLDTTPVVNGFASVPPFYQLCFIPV
PostGolgi ctrl: growth of the yeast control strain, post-Golgi counter-screen | efflux-deficient yeast background strain, growth absorbance A615, 16 h | inhibition, % at 10 µM | 98,000 compounds, 5% hits
CYP2C9 inhib: blocks human cytochrome P450 2C9; CYP2C9 Supersomes, luciferin-H conversion, luminescence; 96,000 compounds, 20% hits; inhibition, % at 5 µM;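 active = blocking of liver enzyme CYP2C9 beyond about 50% at 5 µM, limit read from the data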
PostGolgi yeast: growth inhibition of a yeast mutant, post-Golgi transport screen; post-Golgi transport phenotypic cell assay; inhibition, % at 10 µM; 98,000 compounds, 0.9% hits;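 also: yeast cells grown in 1536-well plates; yeast grown about 18 h at 30C before absorbance read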
* marks the source's active call; other numbers are inactive results; . = no result shown. Compounds with a hit are over-represented: about 32% of the library has one in this group of screens. Rule as the data show it, unless noted: active = inhibition above about 30%; inactive = the rest.

SMILES	CYP2C19 act	CYP2C19 inh	CYP2C9 act	PostGolgi ctrl	CYP2C9 inhib	PostGolgi yeast
CCn1c(COc2ccc(C(C)C)cc2)nnc1SCC(=O)Nc1nccs1	0.8	19	0.7	7	28	-5
CC(C(=O)Nc1ccc(Cl)cc1)c1ncc(C(F)(F)F)cc1Cl (stereo not drawn)	0.1	94*	0.6	9	39	-2
c1cnc2ccc(C(c3nnnn3C3CCCC3)N3CCN(c4nc5ccccc5s4)CC3)cc2c1 (stereo not drawn)	0.3	70*	0.1	3	88*	5
N#Cc1nc(COc2ccc(Br)cc2)oc1N1CCCC1	0	99*	0.4	24	65*	0
O=C(COC(=O)Cc1ccsc1)NCC1CCCCC1	0.4	57*	0.9	14	8	-8
Cc1cccc(NC2=NCC(=O)N2CCc2ccccc2)c1	1	-3	1	9	2	-3
COCCn1c(C)cc(C(=O)CSc2ccc(NC(C)=O)cc2)c1C	0.1	93*	0.9	-5	6	-1
C=CCNc1nc2c(c(=O)[nH]c(=O)n2C)n1CCCCC	0.9	6	0.9	9	9	-1
Cc1ccc(O)c(-c2cc(C(=O)Nc3ccc(S(=O)(=O)N4CC(C)OC(C)C4)cc3)[nH]n2)c1 (stereo not drawn)	1	-2	0.8	2	23	-9
C(=N\Nc1nc2ccccc2s1)/c1cccs1	0.7	30	0.9	31*	12	-7
CC(C)(C)c1ccc(Cn2nnc3c(=O)[nH]c(C4CCN(C(=O)Cc5cccs5)CC4)nc32)cc1	0.1	91*	0	-6	99*	0
CCNc1nc(NCC)nc(OCCNS(=O)(=O)c2cc(C)ccc2C)n1	0.1	89*	1.3	-10	-34	-3
O=C(CCl)Nc1ccc(Oc2cnc3ccccc3n2)cc1	0.7	35	1.8	5	-76	-4
Cc1cc(C)n2nc(C(=O)NCc3ccccc3)cc2n1	0.7	28	1.2	3	-20	43*
CCOC(=O)c1cccc(NC(=O)CSc2nnc(C)n2Cc2ccccc2)c1	0.1	87*	0.1	8	91*	3
Cc1cc(C)nc(N2CCCC(C(=O)Nc3ccc4nc(C)c(C)nc4c3)C2)n1 (stereo not drawn)	0.9	5	1.2	8	-17	19
CN(C(=O)CSc1nc(-c2ccccc2)cs1)C1CCS(=O)(=O)C1 (stereo not drawn)	0.4	60*	4*	-1	-304	6
O=C1CC(Cc2ccccc2)C(=O)N1Cc1ccco1 (stereo not drawn)	0.6	38	1	-1	0	-6
Cc1ccc(CNC(=O)CN2CCN(Cc3ccc(C)cc3)C2=O)cc1	0.8	21	0.7	12	26	-6
CCCOC(=O)c1ccc(Oc2cn[nH]c2-c2ccc(OC)cc2O)cc1	0	97*	0	43*	99*	6
O=C(C1CCCN(S(=O)(=O)c2cnc[nH]2)C1)N1CCN(c2ccc(Cl)cc2)CC1 (stereo not drawn)	0.6	38	0.3	4	65*	1
CCOC(=O)c1cc2c(=O)n3cccc(C)c3nc2n(Cc2ccccc2Cl)c1=N	1	0	0.9	.	13	.
CCOC(=O)c1sc(Nc2ccccc2)nc1C	0.8	24	0.6	11	41	5
C=CCn1c(N)c(C(=O)NCC2CCCO2)c2nc3ccccc3nc21 (stereo not drawn)	0.9	11	0.6	5	42	33*
COc1ccc(C)cc1NS(=O)(=O)c1ccc(NS(=O)(=O)c2ccc(NC(C)=O)cc2)cc1	0.4	62*	0.3	2	66*	3
SMILES	CYP2C19 act	CYP2C19 inh	CYP2C9 act	PostGolgi ctrl	CYP2C9 inhib	PostGolgi yeast
CCSC1=C(C#N)C(c2ccccc2Cl)CC(=O)N1 (stereo not drawn)	0.7	30	0.8	15	18	-2
CN(C)/C=C(/C(=O)c1ccc(Cl)cc1Cl)S(=O)(=O)c1ccccc1	0.9	14	0.4	12	63*	-5
Cc1nnc(N2CCN(Cc3ccccc3)CC2)[nH]c1=O	1	-1	1.1	-22	-7	-1
Cc1cc(NC(=O)c2cc(S(=O)(=O)N3CCCCC3)ccc2C)n(-c2ccccn2)n1	0.7	32	0.4	28	64*	-1
COc1ccc(C2(CNC(C)=O)CCCC2)cc1OC	0.7	32	1	14	3	0
COc1ccc(C2CC(c3cccc(OC)c3)n3nc(N)nc3N2)cc1 (stereo not drawn)	0.9	13	0.9	0	9	1
CCOC(=O)Cc1c(C)nc2c(C#N)c[nH]n2c1=O	0.7	25	1	8	3	4
Cc1ccccc1C(=O)Nc1ccccc1-n1cccc1	0.9	12	1.1	-2	-7	1
COCCNC(=O)/C(C#N)=C/c1ccc(-c2ccc(OC)cc2[N+](=O)[O-])o1	0.7	27	0.8	-4	16	2

Screens deposited in PubChem BioAssay by several laboratories.
